From PubChem
In the library only some 3.3% were active in any assay of this set; here they are far more common.
AmpC inh no detg: qHTS Inhibitors of AmpC Beta-Lactamase (assay without detergent). P00811. AmpC nitrocefin hydrolysis, absorbance 480 nm, 0.0001% Triton. Potency, µM (titrated, usually from 57.1 µM), most hits filed as inhibitors. 0.52% of 330,000 active. AID 485341, 2010; also: nearly all actives have a fitted effect of over 20% in size
Target sequence (P00811 whole entry, looked up): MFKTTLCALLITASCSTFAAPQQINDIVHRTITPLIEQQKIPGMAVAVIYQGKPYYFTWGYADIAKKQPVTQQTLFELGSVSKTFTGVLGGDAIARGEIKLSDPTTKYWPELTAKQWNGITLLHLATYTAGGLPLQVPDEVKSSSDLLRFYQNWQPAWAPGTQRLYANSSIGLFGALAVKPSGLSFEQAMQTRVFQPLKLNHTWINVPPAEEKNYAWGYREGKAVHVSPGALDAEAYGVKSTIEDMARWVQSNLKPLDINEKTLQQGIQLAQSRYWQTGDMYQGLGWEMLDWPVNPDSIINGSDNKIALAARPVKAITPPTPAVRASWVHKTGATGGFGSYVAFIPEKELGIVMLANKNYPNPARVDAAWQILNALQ
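20 mM phosphate pH 7.0 + 0.01% (detergent screen) or 0.0001% Triton X-100; 5.3 nM AmpC reagent; cpd preinc 15 min RT; nitrocefin (800 uM stock) to start; A480 q20 s × 4 min; Activity was normalised to no-enzyme and no-compound control wells.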
AmpC detergent: qHTS Inhibitors of AmpC Beta-Lactamase (assay with detergent); P00811; AmpC hydrolysis of nitrocefin, absorbance 480 nm, 0.01% Triton; Potency, µM (highest dose often 114 µM), actives largely listed as inhibitors; 0.041% of 370,000 active; AID 485294, 2010; also: nearly all actives have a fitted effect of over 25% in size
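20 mM phosphate pH 7.0 + 0.01% (detergent screen) or 0.0001% Triton X-100; 5.3 nM AmpC reagent; cpd preinc 15 min RT; nitrocefin (800 uM stock) to start; A480 q20 s × 4 min; Activity was normalised to no-enzyme and no-compound control wells.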
Sm TGR block: qHTS Assay for the Inhibitors of Schistosoma Mansoni Peroxiredoxins; 3% of 360,000 active; purified TGR, DTNB reduction, TNB absorbance 405 nm; Potency, µM (doses to about 114 µM), most hits filed as inhibitors; also: nearly all actives have a fitted effect of over 60% in size
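TGR 20 nM + NADPH 100 uM (dispensed conc.), cpd preinc 15 min RT; start with NADPH (500 uM addition) then DTNB (15 mM addition). Kinetic TNB absorbance, 405 nm filter. Four-parameter Hill fit across titration.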
Hits are given with their value. Calls follow the shape of the dose curve; as a rule, active = well fitted curve in the direction sought with a large enough effect; inconclusive = small, poorly fitted or top-dose-only effect, or another doubt; inactive = no such curve, though single readings can be large; an effect the other way counts as inactive or inconclusive.

Screening Cc1cccc(C(=O)Nc2ccc(N3CC=C(c4ccccc4C)CC3)c(C(=O)O)c2)c1 returned AmpC detergent inconclusive and Sm TGR block inactive.
`Cc1ccccc1C(=O)NNC(=O)/C=C\C(=O)O` gave AmpC inh no detg inactive, AmpC detergent inactive and Sm TGR block 2µM.
COc1ccc2[nH]c(=O)c(CN(Cc3nnnn3Cc3ccccc3)CC3CCCO3)cc2c1 (configuration not stated) was read as AmpC inh no detg inactive, AmpC detergent inactive and Sm TGR block inactive.
Screening CCc1nnc(NC(=O)CSc2ncnc3c2oc2ccccc23)s1 returned AmpC inh no detg inactive, AmpC detergent inactive and Sm TGR block inactive.
`CCN1C(=O)CC(N2CCC(Nc3ccc(F)cc3)CC2)C1=O` (configuration not stated) gave AmpC inh no detg inactive, AmpC detergent inactive and Sm TGR block inactive.
Screening O=C(Nc1ccccn1)c1ccc(-c2ccccc2)cc1 returned AmpC inh no detg inactive, AmpC detergent inconclusive and Sm TGR block inactive.
For Cc1ccc(N=c2c([N+](=O)[O-])nn(-c3ccccc3)n2O)c(C)c1 the results were AmpC inh no detg inactive, AmpC detergent inactive and Sm TGR block 32µM.
Screening CC(=O)OC(C#CCN1CCOCC1)c1ccccc1 (configuration not stated) returned AmpC detergent inactive and Sm TGR block inactive.
Screening COc1ccc(NC(=O)c2ccc3c(SCC(=O)O)c4c(nc3c2)CCCC4)cc1OC returned AmpC detergent inactive and Sm TGR block inactive.
Screening COc1ccccc1NC(=O)C1CCN(S(C)(=O)=O)CC1 returned AmpC inh no detg inactive, AmpC detergent inactive and Sm TGR block inactive.
Screening COCCNC(=O)C(=O)Nc1ccc2nc3n(c(=O)c2c1)CCCCC3 returned AmpC detergent inactive and Sm TGR block inactive.
`CCOC(=O)C1=C(C)N(c2ccc(OC)cc2)C(=O)/C1=C\c1ccc(O)c(OCC)c1` gave AmpC inh no detg inactive, AmpC detergent inactive and Sm TGR block 4.47µM.
Screening Cc1cc(C)cc(N=c2c([N+](=O)[O-])nn(-c3ccc4c(c3)OCCO4)n2O)c1 returned AmpC inh no detg inactive, AmpC detergent inactive and Sm TGR block inactive.
`O=C(O)c1cc([N+](=O)[O-])cc([N+](=O)[O-])c1N1CCN(c2cccc(C(F)(F)F)c2)CC1` gave AmpC inh no detg inactive, AmpC detergent inactive and Sm TGR block inactive.
Screening COc1ccc(C)cc1NC(=O)NNC(=O)c1cc2ccccc2cc1O returned AmpC inh no detg 6.3µM, AmpC detergent inactive and Sm TGR block inactive.
CC(C)CC(NC(=O)/C(=C\c1ccco1)NC(=O)c1ccco1)C(=O)O (configuration not stated) was read as AmpC inh no detg inactive, AmpC detergent inactive and Sm TGR block 35.5µM.
`O=C1NC2=C(CCc3ccccc32)C(c2ccc(Br)cc2)N1` (configuration not stated) gave AmpC inh no detg inactive, AmpC detergent inactive and Sm TGR block 50µM.
For COc1cc(C[C@@H](C)[C@@H](C)Cc2ccc(O)c(OC)c2)ccc1O the results were AmpC inh no detg inactive.
`Cn1c(CC(=O)Nc2ccccc2)nnc1SCC(=O)NC1CCCC1` gave AmpC inh no detg inactive, AmpC detergent inactive and Sm TGR block inactive.
O=C(CSc1nnc(CNC(=O)c2cccs2)o1)Nc1cccc(Cl)c1 was read as AmpC inh no detg inactive, AmpC detergent inactive and Sm TGR block inactive.
For CN(C)C(=O)COc1ccc(C(=O)/C=C/c2cccnc2)cc1 the results were AmpC inh no detg inactive, AmpC detergent inactive and Sm TGR block inconclusive.
Screening Cc1ccc(NS(=O)(=O)c2ccc(CCC(=O)NCc3ccccn3)cc2)cc1 returned AmpC inh no detg inactive and AmpC detergent inactive.
Screening C[C@H](CO)N1C[C@H](C)[C@@H](CN(C)C(=O)Nc2ccc3c(c2)OCO3)Oc2c(NC(=O)Nc3ccc(C(F)(F)F)cc3)cccc2C1=O returned AmpC inh no detg inactive.
